# About 1,800 (0.53%) of roughly 340,000 compounds were called active.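 The calls were made as follows: active = activation over 3 SD above normal in the single-dose calcium agonist read (cut at about 30% in these data); inactive = the rest.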 Many of the other results were omitted from the sample, so actives are more common in it than they were.
# Target: D(2) dopamine receptor (Homo sapiens) (UniProt P14416)
# Test: HTS Assay for Allosteric Agonists of the Human D2 Dopamine Receptor: Primary Screen for Agonists; also: 0% is about no effect
# Details: HEK293 T-REx D2 cells, calcium flux agonist mode; at 2 µM; stronger effect = higher value
# Description: NIH Chemical Genomics Center [NCGC] NIH Molecular Libraries Probe Centers Network [MLPCN] MLPCN Grant: NS064831-01 Assay Submitter (PI): David Sibley Dopamine receptors (DARs) are involved in the etiology and/or therapy of a number of neuropsychiatric and endocrine disorders. For instance, all receptor-based antiparkinsonian drugs work via stimulating the D2 DAR subtype whereas all FDA-approved antipsychotic agents are antagonists of this receptor. […] There are three different types of allosteric modulators that we are seeking, two of which will stimulate or augment receptor signaling, allosteric agonists and potentiators, while the third, allosteric antagonists, will attenuate receptor signaling. The present primary screening assay measures compound agonism by tracking calcium flux in a […], inducible Hek293 Trex D2 cell line.
# Freshly passaged cells are plated in 1536 well black, clear bottom plates at a density of 4000 cells/well in 3 ul of complete media containing 1x tetracycline inducer. After an overnight incubation at […] in 5% CO2, cells are loaded with 2 ul of the no wash Calcium Assay Kit (ABD Bioquest) and incubated at room temperature for 30 to 90 minutes. Agonist read: A 10 cycle (1 second/cycle) baseline measurement is taken and then the FDSS online 1536 pintool delivers 23 nl of compound library (as well as dopamine controls) to the plate. The plate is measured for kinetically at 1 cycle/sec for 180 seconds and is considered to be the agonist portion of the assay (eg, compounds which activate a positive calcium response during this portion are flagged as potential agonists). Following the 180 second read, 1 ul of either an EC20 (positive modulation assay) or EC80 (negative modulation assay) is delivered by an onboard pipette head. Measurements are taken kinetically for an additional 180 seconds.
# Sequence of D(2) dopamine receptor (Homo sapiens) (P14416 whole entry, looked up): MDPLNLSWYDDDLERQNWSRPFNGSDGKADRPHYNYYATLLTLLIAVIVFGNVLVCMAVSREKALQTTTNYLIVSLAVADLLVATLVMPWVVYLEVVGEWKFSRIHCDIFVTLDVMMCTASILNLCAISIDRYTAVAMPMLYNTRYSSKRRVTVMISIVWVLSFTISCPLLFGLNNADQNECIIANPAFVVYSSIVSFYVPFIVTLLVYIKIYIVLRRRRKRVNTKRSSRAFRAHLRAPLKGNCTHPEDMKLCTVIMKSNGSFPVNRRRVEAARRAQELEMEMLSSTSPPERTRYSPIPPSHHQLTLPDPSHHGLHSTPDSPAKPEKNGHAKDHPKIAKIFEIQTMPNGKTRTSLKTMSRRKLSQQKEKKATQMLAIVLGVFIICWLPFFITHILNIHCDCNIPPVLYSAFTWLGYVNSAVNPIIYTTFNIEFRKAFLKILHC
row,Structure (SMILES),activation
1,O=C(CCC(=O)N1C[C@H]2C[C@@H](C1)c1cccc(=O)n1C2)NCc1ccccc1C(F)(F)F,0.976% (inactive)
2,COC(=O)C1=C(c2cccc(OCc3ccccc3)c2)C[C@@H]2CC[C@H]1N2C(=O)NNCc1ccccc1,-0.13% (inactive)
3,CCc1ccc(OCC(=O)N2CCN(CC(=O)Nc3ccccc3Cl)CC2)cc1,1.2% (inactive)
4,COC(=O)C1=C(c2ccc3ccccc3c2)C[C@@H]2CC[C@H]1N2C(=O)NCCO,-0.422% (inactive)
5,Cc1nnc(NC(=O)c2cccn(Cc3cccc(F)c3)c2=O)s1,0.455% (inactive)
6,COc1ccc(CN2CCN(c3ccccc3F)CC2)c(OC)c1,71.7% (active)
7,CCOC(=O)C1(Cc2ccc(Cl)cc2)CCN(C(C)CCn2cccn2)CC1 (stereo not given),72.7% (active)
8,CC(C)c1ccc(O)c(CN2CCN(c3ccccc3)CC2)c1,-1.71% (inactive)
9,Fc1ccc(N2CCN(Cc3ccc4c(c3)OCO4)CC2)cc1,6.76% (inactive)
10,COC(=O)C1=C(c2ccc(F)cc2OCc2ccccc2)C[C@@H]2CC[C@H]1N2C(=O)NCc1ccc(OC)c(OC)c1,-0.652% (inactive)
11,CCOC(=O)C1(CCc2ccccc2)CCN(Cc2ccco2)CC1,0.433% (inactive)
12,Oc1cc2c(cc1CN1CCN(c3ccccc3)CC1)OCO2,83.3% (active)
13,COc1ccccc1CN1CCN(C(=O)Cc2ccccc2)CC1,0.485% (inactive)
14,Cc1cccc(Cn2cccc(C(=O)Nc3ccc4c(c3)OCCO4)c2=O)c1,0.0946% (inactive)
15,Fc1cccc(F)c1CN1CCN(Cc2c(F)cccc2F)CC1,1.26% (inactive)
